Reference: ChEMBL document CHEMBL1157539, “Thousands of chemical starting points for antimalarial lead identification” (Nature, 2010)

Legend:
Assay type in all cases: functional
Plasmodium falciparum [1] = assay: GSK_TCMDC: Inhibition of Plasmodium falciparum 3D7 in whole red blood cells, using parasite LDH activity as an index of growth. Test compounds present at 2uM
Plasmodium falciparum [2] = assay: GSK_TCMDC: Inhibition of Plasmodium falciparum Dd2 in whole red blood cells, using parasite LDH activity as an index of growth. Test compounds present at 2uM
HepG2 = assay: GSK_TCMDC: Percent inhibition of human HepG2 cell line. Test compounds present at 10uM.

Question: Which Inhibition (Plasmodium falciparum [1]) does the source give for `CCOC(=O)c1ccc(N(CCCN(CCCN(c2ccc(C(=O)OCC)cc2)S(=O)(=O)c2ccc(C)cc2)CCc2ccc(O)cc2)S(=O)(=O)c2ccc(C)cc2)cc1` here?
Answer: 96%

Question: And the Inhibition (Plasmodium falciparum [2])?
Answer: 74%

Question: What about the Inhibition (HepG2) of the same compound?
Answer: 0%

Question: How did the Inhibition (Plasmodium falciparum [1]) turn out when `CCN(CC)CCCN(C(=O)Nc1ccc(C#N)cc1)c1nc(-c2ccc(F)cc2)cs1` was run?
Answer: 99%

Question: And the Inhibition (Plasmodium falciparum [2])?
Answer: 68%

Question: And the Inhibition (HepG2)?
Answer: 36%

Question: Which results are given for `COc1ccc2nccc([C@@H](O)CN3CCC(NCCOc4cc(C(F)(F)F)ccc4F)CC3)c2c1.O=C(O)C(=O)O`?
Answer: Inhibition (Plasmodium falciparum [1]): 100%; Inhibition (Plasmodium falciparum [2]): 83%; Inhibition (HepG2): 13%

Question: For `CCN(CC)c1cc(C)c2cc(NC(=O)c3cc(=O)c4ccccc4o3)ccc2n1`, which Inhibition (Plasmodium falciparum [1]) is on record?
Answer: 97%

Question: What about the Inhibition (Plasmodium falciparum [2]) of the same compound?
Answer: 67%

Question: And the Inhibition (HepG2)?
Answer: 14%

Question: With `O=C(NC1CCN(Cc2ccccc2)CC1)c1ccc(CNC2CCN(Cc3ccccc3)CC2)cc1.O=C(O)C(F)(F)F` as the compound, how does the Inhibition (Plasmodium falciparum [1]) read?
Answer: 99%

Question: And the Inhibition (Plasmodium falciparum [2])?
Answer: 58%

Question: And the Inhibition (HepG2)?
Answer: 14%

Question: `O=C(/C=C/c1ccc(Cl)c(Cl)c1)N1CCN(C(=O)Nc2ccc(C(F)(F)F)cc2)CC1` was tested. Which Inhibition (Plasmodium falciparum [1]) did it give?
Answer: 98%

Question: What about the Inhibition (Plasmodium falciparum [2]) of the same compound?
Answer: 100%

Question: What about the Inhibition (HepG2) of the same compound?
Answer: 47%

Question: How did the Inhibition (Plasmodium falciparum [1]) turn out when `Cc1ccc(C)c(-n2c(SCC(=O)Nc3ccc(C(N)=O)cc3)nnc2-c2cccc(Cl)c2)c1` was run?
Answer: 92%

Question: And the Inhibition (Plasmodium falciparum [2])?
Answer: 91%

Question: And the Inhibition (HepG2)?
Answer: 6%

Question: How did the Inhibition (Plasmodium falciparum [1]) turn out when `CC(C)(C)c1ccc(CN2CCC(CNC(=O)c3cc(-c4ccccc4Cl)cs3)C2)cc1.O=C(O)C(F)(F)F` (stereo not given) was run?
Answer: 100%

Question: What about the Inhibition (Plasmodium falciparum [2]) of the same compound?
Answer: 56%

Question: What about the Inhibition (HepG2) of the same compound?
Answer: 33%

Question: Which Inhibition (Plasmodium falciparum [1]) does the source give for `Cc1csc(-c2nonc2NC(=O)COc2ccccc2C(C)C)n1` here?
Answer: 90%

Question: What about the Inhibition (Plasmodium falciparum [2]) of the same compound?
Answer: 85%

Question: And the Inhibition (HepG2)?
Answer: 14%

Question: What does the source list for `CC(CN1CCN(C)CC1)C(=O)Nc1cccc(-c2ccc(-c3nc4ccccc4[nH]3)s2)c1` (stereo not given)?
Answer: Inhibition (Plasmodium falciparum [1]): 97%; Inhibition (Plasmodium falciparum [2]): 59%; Inhibition (HepG2): 2%
